The text below walks through data of PubChem BioAssay (Tox21).

Structures are written as SMILES. Inconclusive results are not listed. The source made the active and inactive calls. The call rests on the fitted dose curve; in most records, active means well fitted activation curve with a large enough effect in the signal ratio in the repeat runs (not every such curve was filed as active); inconclusive means weak or mixed curves; inactive means flat fitted curve, though single readings scatter; the % refers to the signal ratio.
On the % scale 0 is the no-effect control and ±100 the full control effect.

This test can be described thus: qHTS assay to identify small molecule agonists of the hypoxia (HIF-1) signaling pathway (AID 1224846). As to conditions: HRE-bla ME-180 cells, beta-lactamase ratio, 17 h; series mostly up to 76.8 µM. The text has this: U.S. Tox21 Program National Center for Advancing Translational Sciences [NCATS] NIH Chemical Genomics Center [NCGC] U.S. Environmental Protection Agency [EPA] National Institutes of Environmental Health Sciences [NIEHS] National Toxicology Program [NTP] U.S. Food and Drug Administration [FDA] Tox21 Assay Overview: Hypoxia-inducible factor-1 (HIF-1) is the major hypoxia-regulated transcription factor that controls cellular responses to low oxygen concentration. HIF-1 is composed of two subunits: hypoxia responsive HIF-1-alpha and constitutively expressed HIF-1-beta, which is also known as aryl hydrocarbon receptor nuclear translocator. During hypoxic conditions, HIF-1-alpha heterodimerizes with HIF-1-beta and translocates into the nucleus where the HIF-1 complex binds to the hypoxia-response element (HRE) and activates expression of target genes such as VEGF (vascular endothelial growth factor). The HIF-1 pathway is essential to normal growth and development, and is involved in the pathophysiology of cancer, inflammation, and ischemia. Using a beta-lactamase reporter-gene under control of the hypoxia response element, a cell-based assay [CellSensor(TM) HRE-bla ME-180 from Life Technologies, Carlsbad, CA] was used to measure hypoxia-induced signaling. Tox21 10K library compounds were measured for their ability to induce the reporter gene activity.
Tox21 Assay Protocol Summary: HRE-bla ME-180 cells were dispensed at 2,000 cells per well in 6 uL of assay medium containing 0.5% dialyzed FBS into black wall/clear-bottom 1536-well plates using a Multidrop Combi (Thermo Scientific, Waltham, MA) dispenser. After the assay plates were incubated at 37C and 5% CO2 for 5 hrs, 23 nL of compounds dissolved in DMSO, positive controls or DMSO only was transferred to each well of the assay plate using a Pintool station (Kalypsys, San Diego, CA). The assay plates were incubated at 37C and 5% CO2 for 17 hrs. One uL of LiveBLAzerTM B/G FRET substrate (CCF4-AM) (Life Technologies) was added to each well using a Flying Reagent Dispenser (Aurora Discovery, San Diego, CA).
On the technique in general: In qHTS, concentration-response curves come from the screen itself.
Turning to `C=CCOCC(O)CS(=O)(=O)O` (stereo not given), the outcome was inactive. On the same count and under the same terms, the entry for `O=c1[nH]c2ccccc2c(=O)n1CCCl` is “inactive”; for `CCC(C)(C)C1CCC(OC)CC1` (stereo not given) it is “inactive”.

For the molecule `CO`, the result was inactive. Still for that read-out and setting: the entry for `Nc1nc(F)nc2c1ncn2[C@@H]1O[C@H](CO)[C@@H](O)[C@@H]1O` is “inactive”; for `CC(=O)OC(C)(C)C` it is “inactive”. For `CCCCCCCCCCC1CO1` (stereo not given), the result was inactive. The same measure, in the same setting: the entry for `CCCCc1ccc(N)cc1` is “inactive”; for `CCC(=O)c1cccc(Cl)c1` it is “inactive”. Same read-out and setting: as for `CO[Si](OC)(OC)OC`, the entry is “inactive”. Still for that read-out and setting: as for `CC(C)(O)c1ccccc1`, the entry is “inactive”; as for `COC(=O)c1ccc(C(=O)OC)c(C(=O)OC)c1`, “inactive”; as for `CC(C)CCCC(C)CCCC(C)CCCCC(C)CCCC(C)CCCC(C)C` (stereo not given), “inactive”. Take `Cc1c(F)cc2c(=O)c(C(=O)O)cn3c2c1CCC3C` (stereo not given): the outcome was inactive. Turning to `C=C(C)[C@H]1CC=C(C)CC1`, the result was inactive.

Consider `COc1ccc(NC(C)=O)cc1`, for which the outcome was inactive. The same measure, in the same setting: the entry for `CC(C)=CCC/C(C)=C/C(=O)O` is “inactive”. On to `COc1ccc(N=[N+]([O-])c2ccc(OC)cc2)cc1`, for which the outcome was inactive. Same read-out and setting: as for `NC(=O)Nc1nc2ccccc2[nH]1`, the entry is “inactive”; as for `CCCCC1CCCCC(=O)O1` (stereo not given), “inactive”.

Consider `Cc1ccccc1C(=O)O`, for which the outcome was inactive.

For the molecule `C#CC(O)C(CC)CCCC` (stereo not given), the outcome was inactive.

With `C=C(C)C(=O)OCCCCCCCCCCCCCCCCCC`, the activation is -0.144% [at 15.8 µM] (inactive). As to `O=c1[nH]c(=O)n([C@H]2O[C@H](CO)[C@@H](O)[C@@H]2O)cc1/C=C\Br`, the result was inactive.

As to `CC(C)c1cccc(O)c1`, the outcome was inactive.

Take `O=C1CC2(CCCC2)CC(=O)N1`: the outcome was inactive. On to `CC(C)CCCC(C)NCCC(C)C` (stereo not given), for which the result was inactive. Still for that read-out and setting: as for `C=CC(=O)N1CCOCC1`, the entry is “inactive”; as for `Fc1ccccc1-c1ccccc1`, “inactive”; as for `CCC(C(=O)NC(N)=O)c1ccccc1` (stereo not given), “inactive”. Still for that read-out and setting: as for `CC(=O)CCc1ccc(O)cc1`, the entry is “inactive”. Same read-out and setting: the entry for `Cc1ncc(CSSCc2cnc(C)c(O)c2CO)c(CO)c1O` is “inactive”; for `CCOC(=O)Cn1c(=O)sc2cccc(Cl)c21` it is “inactive”. Turning to `NC(=O)c1ncn([C@@H]2O[C@H](CO)[C@@H](O)[C@H]2O)c1N`, the outcome was inactive. On the same count and under the same terms, as for `OCC(O)[C@@H](O)[C@H](O)[C@H](O)CO[C@H]1O[C@H](CO)[C@@H](O)[C@H](O)[C@H]1O` (stereo not given in full), the entry is “inactive”; as for `CC1(C)SC(C)(C)SC(C)(C)S1`, “inactive”.

Turning to `Cn1ccc2cc3c(cc21)CCN3C(=O)Nc1cccnc1`, the activation was -0.619% [at 15.8 µM] (inactive). For `c1ccc2cnncc2c1`, the result was inactive.

Regarding `CCCCCCCCCCCCI`, the outcome was inactive. On the same count and under the same terms, the entry for `CCCCCCC(CCCCCCCCCCC(=O)OCC(COC(C)=O)OC(C)=O)OC(C)=O` (stereo not given) is “inactive”.
